Test results: PubChem BioAssay (NCATS)
Unmarked numbers belong to inactive results. Active and inactive are the calls of the source. The rule behind the calls is not given here.

Experiment: qHTS assay for small molecule activators of the human pregnane X receptor (PXR) signaling pathway (AID 720659); note: 0% is about no effect
Settings: DPX-2 HepG2 CYP3A4-luciferase, 24 h; series mostly up to 92.3 µM; activation: at the top concentration

SMILES	activation	outcome
CC(C)CO	-1.24%	
CC(=O)c1ccccn1	-4.64%	
O=[N+]([O-])c1cccc(C(F)(F)F)c1	-13.7%	
CCCC(C)CO (centres undefined)	-7.51%	
O=C(O)c1ccc(Cl)c(Cl)c1	-5.42%	
CCCCCO	-2.74%	
CCCCC(C=O)CC (centres undefined)	-3.96%	
CNC(=O)N(c1ccccc1)c1ccccc1	-3.93%	
CC(C)CCOC(=O)/C=C/c1ccccc1	-2.12%	
CC(C)C(C)C	-3.55%	
CC(C)(O)CCC(C)(C)O	-6.21%	
C/C=C(/C)C#N	-1.51%	
CC/C=C1/OC(=O)c2ccccc21	-4.86%	
Nc1cc([N+](=O)[O-])ccc1C(=O)O		inactive
CC(=O)OC(C)=O	-0.246%	
CCCCOCCOCCOCCCC	-13.4%	
CNC(=O)c1ccccc1	-1.1%	
CCOc1ccccc1N	-11.5%	
OC/C(Br)=C(\Br)CO	0.114%	
O=Cc1cccc(Br)c1	-11.2%	

SMILES	activation	outcome
c1ccc(Nc2ccccc2)cc1		inactive
Cc1ccccc1C=O	18.4%	
O=C(O)CNC(=O)c1ccc([N+](=O)[O-])cc1	-12.9%	
CCc1ccccc1O	-0.0309%	
CCCCCCC=O	-6.3%	
FB(F)F	-8.95%	
C=Cc1ccccn1	-1.84%	
O=Cc1ccc(C(=O)O)cc1	-6.06%	
Clc1ccc(Cl)c(Cl)c1Cl		inactive
Cc1ccc2ccccc2c1[N+](=O)[O-]	-7.37%	
Cc1ccc(C(C)(C)C)cc1	-3.79%	
CN(C)CCCCl	-6.79%	
CC(N)CN (centres undefined)	-3.16%	
C/C=C1\CC2C=CC1C2 (centres undefined)	-0.161%	
C=CCCCCCC	-8.44%	
CCOCC(=O)O	-0.287%	
CC(=O)c1nccs1	-9.41%	
CCCCCCCCN	-11.5%	
CCc1ccccc1	0.257%	
